{
  "source": "PubChem BioAssay AID372",
  "about": "(MTDP, 2006)",
  "note": "Out of some 100,000 compounds screened, about 770 (0.77%) were called active. The list comes from a sample in which actives are over-represented; it also holds similar structures and randomly drawn compounds. A number with no mark means an inactive call. No stated cut-off is given here; in the data, active means inhibition above about 50%; inactive means the rest.",
  "data": [
    {"target": "Gag-Pol polyprotein (Human immunodeficiency virus type 1 group M subtype B (isolate HXB2)) (UniProt P04585)", "assay": "RNase H inhibition, HIV 1 Gag Pol polyprotein, FRET biochemical assay, screening (AID 372)", "settings": "HIV-1 RT RNase H, FRET RNA/DNA substrate fluorescence; at 10 µM; hits give high values", "values": [
      {"smiles": "O=C(CSc1nc2ccc(N3C(=O)c4ccccc4C3=O)cc2s1)c1ccc(F)cc1", "inhibition": "43%"},
      {"smiles": "COc1ccccc1NC(=O)C(=O)NCc1ccc(C)cc1", "inhibition": "57% (active)"},
      {"smiles": "CCOc1ccc(/C=C(/C#N)c2nc3ccccc3[nH]2)cc1OC", "inhibition": "0%"},
      {"smiles": "Nc1[nH]n(-c2ccccc2)c(=O)c1N=Nc1ccc(Cl)cc1", "inhibition": "9%"},
      {"smiles": "COc1ccc(NC(=O)c2c(-c3c(Cl)cccc3Cl)noc2C)c([N+](=O)[O-])c1", "inhibition": "1%"},
      {"smiles": "CCCC(=O)Nc1ccc(NC(=O)c2ccccc2[N+](=O)[O-])cc1", "inhibition": "7%"},
      {"smiles": "COc1ccc(OC)c(NC(=O)COc2ccc(Cl)c(C)c2)c1", "inhibition": "15%"},
      {"smiles": "CCOc1ccc(C(=O)NCc2cccnc2)cc1Br", "inhibition": "0%"},
      {"smiles": "COc1ccc(-c2nc3cc(NC(=S)NC(=O)c4ccccc4OC)ccc3o2)cc1Cl", "inhibition": "13%"},
      {"smiles": "CC(=O)Nc1ccccc1NC(=O)c1cccc(F)c1", "inhibition": "0%"},
      {"smiles": "O=C1/C(=C/c2ccc(O)c([N+](=O)[O-])c2)SC(=S)N1Cc1ccccc1", "inhibition": "23%"},
      {"smiles": "CC(C)c1ccccc1OCCCN1CCCC1", "inhibition": "3%"},
      {"smiles": "O=C(Nc1ccccc1Cl)ON=C1c2ccccc2-c2ccccc21", "inhibition": "43%"},
      {"smiles": "O=C1NC(=O)N(c2cccc3ccccc23)C(=O)/C1=C/c1ccc(O)c(O)c1", "inhibition": "22%"},
      {"smiles": "CCOC(=O)c1ccc(NC(=O)CSc2nnnn2-c2c(C)cc(C)cc2C)cc1", "inhibition": "55% (active)"},
      {"smiles": "COc1ccc(-c2nc3ccc(Cc4ccc5nc(-c6ccc(OC)cc6)c(-c6ccc(OC)cc6)nc5c4)cc3nc2-c2ccc(OC)cc2)cc1", "inhibition": "55% (active)"},
      {"smiles": "Cc1ccc(S(=O)(=O)c2ccc(C)c(S(N)(=O)=O)c2)cc1S(N)(=O)=O", "inhibition": "0%"},
      {"smiles": "CCOC(=O)C1=C(C)N=c2s/c(=C\\c3ccc(-c4ccc(C)c([N+](=O)[O-])c4)o3)c(=O)n2C1c1ccc(OC)cc1", "note": "(configuration not stated)", "inhibition": "21%"},
      {"smiles": "O=C(Nc1ccccc1NC(=O)c1ccccc1)c1ccccc1", "inhibition": "0%"},
      {"smiles": "O=C(/C=C/c1ccccc1Cl)c1c(-c2ccccc2)c2cc(Br)ccc2[nH]c1=O", "inhibition": "49%"},
      {"smiles": "COc1ccc(C(=O)NC(=S)Nc2ccc3nn(-c4ccc(F)cc4)nc3c2)cc1[N+](=O)[O-]", "inhibition": "38%"},
      {"smiles": "COc1ccc(N(CC(=O)N2CCCCC2)S(=O)(=O)c2ccccc2[N+](=O)[O-])c(OC)c1", "inhibition": "2%"},
      {"smiles": "Cc1ccc(-c2nc3ccccc3o2)cc1NC(=O)COc1ccccc1", "inhibition": "8%"},
      {"smiles": "O=C(COC(=O)c1ccccc1I)c1ccc2c(c1)OCCO2", "inhibition": "57% (active)"},
      {"smiles": "Oc1ccc(/C=N/N=C/c2ccc(O)c(O)c2)cc1O", "inhibition": "69% (active)"},
      {"smiles": "COC(=O)c1ccc(/C=C2\\N=C(c3ccc(F)cc3)OC2=O)cc1", "inhibition": "0%"},
      {"smiles": "CCN1C(=O)/C(=C\\c2ccc(O)cc2O)SC1=S", "inhibition": "70% (active)"},
      {"smiles": "O=C(Nc1ccc(O)c(-c2nc3ccccc3o2)c1)c1ccc(F)cc1", "inhibition": "6%"},
      {"smiles": "CCOc1cc(C(=O)Nc2ccc(-c3nc4ccc(C)cc4o3)cc2)cc(OCC)c1OCC", "inhibition": "10%"},
      {"smiles": "CCN1C(=O)/C(=C/c2cc(Cl)cc(Cl)c2OCCOc2ccccc2OC)SC1=S", "inhibition": "7%"},
      {"smiles": "COc1cc(C2C(C(=O)/C=C/c3ccccc3)=C(O)C(=O)N2c2ccccn2)ccc1O", "note": "(configuration not stated)", "inhibition": "6%"},
      {"smiles": "O=C(NC(=S)Nc1cccc(-c2nc3cc(Cl)cc(Cl)c3o2)c1)c1cccc(F)c1", "inhibition": "58% (active)"},
      {"smiles": "CCOC(=O)C1=C(C)N=c2s/c(=C\\c3ccc(Br)o3)c(=O)n2C1c1ccc(OC)cc1OC", "note": "(configuration not stated)", "inhibition": "23%"},
      {"smiles": "O=[N+]([O-])c1ccc(OCCCCN2CCOCC2)cc1", "inhibition": "9%"},
      {"smiles": "COc1ccc(OC)c(/C=C/C(=O)c2c(-c3ccccc3)c3cc(Br)ccc3[nH]c2=O)c1", "inhibition": "37%"},
      {"smiles": "O=c1/c(=C/c2ccc(-c3ccccc3)o2)sc2nc3ccccc3n12", "inhibition": "9%"},
      {"smiles": "COc1ccc(C(=O)N/C(=C\\c2cc(OC)c(OC)cc2[N+](=O)[O-])C(=O)Nc2ccc(C)cc2C)cc1", "inhibition": "18%"},
      {"smiles": "Cc1ccc(/C=C2\\SC(=S)N(CCC(=O)Nc3cc(Cl)cc(Cl)c3)C2=O)cc1", "inhibition": "14%"},
      {"smiles": "O=C(CSCc1ccccc1Cl)Nc1cccc(Br)c1", "inhibition": "17%"},
      {"smiles": "CCOC(=O)C1=C(CC)OC(N)=C(C#N)C1c1cccs1", "note": "(configuration not stated)", "inhibition": "30%"},
      {"smiles": "CCC(=O)N(Cc1ccco1)C1CC(=O)N(c2ccccc2)C1=O", "note": "(configuration not stated)", "inhibition": "0%"},
      {"smiles": "CC1=CC(C)(C)N(C(=O)c2ccccc2)c2ccccc21", "inhibition": "10%"},
      {"smiles": "Cc1ccc(-c2nc3ccccc3o2)cc1NC(=O)COc1ccccc1C", "inhibition": "50% (active)"},
      {"smiles": "Cc1ccc(Nc2cc(N3CCN(c4ccccc4Cl)CC3)c([N+](=O)[O-])cc2[N+](=O)[O-])cc1", "inhibition": "13%"},
      {"smiles": "O=C(CSc1nc2ccccc2o1)c1ccc(-c2ccccc2)cc1", "inhibition": "14%"},
      {"smiles": "CN(C(=O)c1ccc(Cl)cc1Cl)c1ccccc1", "inhibition": "1%"},
      {"smiles": "COc1ccc(OCCCOc2ccccc2Br)cc1", "inhibition": "12%"},
      {"smiles": "CS(=O)(=O)N(CC(O)Cn1c2ccccc2c2ccccc21)c1ccc(Br)cc1", "note": "(configuration not stated)", "inhibition": "1%"},
      {"smiles": "COc1cccc(/C=C/c2nc3ccccc3c(=O)n2-c2cccc([N+](=O)[O-])c2)c1O", "inhibition": "27%"},
      {"smiles": "COc1ccc(Cc2ccc(OC)cc2)cc1", "inhibition": "5%"},
      {"smiles": "CCc1ccccc1NC(=O)c1ccc(CN2CCc3ccccc3C2)cc1", "inhibition": "7%"},
      {"smiles": "O=[N+]([O-])c1ccc(C2Nc3ccc(I)cc3C3C=CCC32)cc1", "note": "(configuration not stated)", "inhibition": "25%"},
      {"smiles": "COc1ccc(Cc2noc(-c3ccccc3Cl)n2)cc1OC", "inhibition": "23%"},
      {"smiles": "Cc1ccccc1/C=C(/C#N)c1ccc([N+](=O)[O-])cc1", "inhibition": "42%"},
      {"smiles": "O=C(Cn1cc(/C=C2/C(=O)NC(=S)N(c3ccccc3F)C2=O)c2ccccc21)Nc1ccccc1", "inhibition": "47%"},
      {"smiles": "Cc1ccccc1OCCOc1ccc(/C=c2\\sc3nc4ccccc4n3c2=O)cc1", "inhibition": "5%"},
      {"smiles": "Cc1ccc(NC(=O)Cc2ccc(Br)cc2)cc1", "inhibition": "14%"},
      {"smiles": "CSC1=C(C#N)C(c2ccc(Cl)cc2)C(C(C)=O)=C(C)N1", "note": "(configuration not stated)", "inhibition": "2%"},
      {"smiles": "O=C1CC(NCc2ccc3c(c2)OCO3)C(=O)N1c1ccc(Cl)cc1", "note": "(configuration not stated)", "inhibition": "8%"},
      {"smiles": "O=C(/C=C/c1ccc(-c2ccccc2[N+](=O)[O-])o1)Nc1ccc(-c2nc3ccccc3o2)cc1", "inhibition": "45%"},
      {"smiles": "CSc1ccc(S(=O)(=O)N(CC(=O)NC2CCCCC2)c2ccc(C)cc2)cc1", "inhibition": "13%"},
      {"smiles": "CCOc1c(Br)cc(/C=C2/C(=O)NN(c3ccc(C)c(C)c3)C2=O)cc1OC", "inhibition": "22%"},
      {"smiles": "COc1ccccc1C/C(N)=N/OC(=O)Cc1ccc(Cl)cc1", "inhibition": "22%"},
      {"smiles": "CCCCOc1ccc2c(C(F)(F)F)cc(=O)oc2c1", "inhibition": "9%"},
      {"smiles": "Cc1ccc(N2C(=O)NC(=O)/C(=C\\c3ccc(OCC(=O)O)c(Br)c3)C2=O)cc1", "inhibition": "3%"},
      {"smiles": "O=C(Nc1ccc(S(=O)(=O)N2CCCCC2)cc1)c1ccccc1Cl", "inhibition": "57% (active)"},
      {"smiles": "O=C(Nc1ccc2oc(-c3ccccc3)nc2c1)c1ccc([N+](=O)[O-])o1", "inhibition": "6%"},
      {"smiles": "O=C(Nc1nnc(Cc2ccccc2F)s1)Nc1ccc(Cl)cc1Cl", "inhibition": "18%"},
      {"smiles": "CCOc1ccc(C(=O)Nc2cccc(NC(=O)c3ccccc3)c2)cc1[N+](=O)[O-]", "inhibition": "0%"},
      {"smiles": "Cc1ccc2oc(-c3ccc(NC(=O)/C=C\\c4ccccc4)cc3)nc2c1", "inhibition": "52% (active)"},
      {"smiles": "Oc1ccc2ccccc2c1CN1CCOCC1", "inhibition": "7%"},
      {"smiles": "N=C1S/C(=C\\c2ccc(-c3ccc([N+](=O)[O-])cc3)o2)C(=O)N1c1ccc2c(c1)OCO2", "inhibition": "12%"},
      {"smiles": "O=C(NCc1cccnc1)c1cnn2c(C(F)(F)F)cc(-c3ccc4c(c3)OCO4)nc12", "inhibition": "11%"},
      {"smiles": "CCOc1ccc(N(CC(=O)Nc2cccc(Br)c2)S(C)(=O)=O)cc1", "inhibition": "12%"},
      {"smiles": "O=C(CSc1nc2ccc(N3C(=O)c4ccccc4C3=O)cc2s1)Nc1ccc(Br)cc1", "inhibition": "28%"},
      {"smiles": "COc1ccc([N+](=O)[O-])cc1N1C(=O)C=CC1=O", "inhibition": "4%"},
      {"smiles": "O=C1CCCC2=C1C(c1ccccc1Cl)Nc1ccc(C(=O)c3ccccc3)cc1N2", "note": "(configuration not stated)", "inhibition": "1%"},
      {"smiles": "CCc1ccc(C=Nn2c(-c3ccc(Cl)cc3)n[nH]c2=S)cc1", "inhibition": "3%"},
      {"smiles": "CC(=O)c1ccc(NC(=S)Nc2ccc3nccnc3c2)cc1", "inhibition": "10%"},
      {"smiles": "COc1cccc(N2C(=O)/C(=C/c3cccc(O)c3)SC2=S)c1", "inhibition": "29%"},
      {"smiles": "COc1ccc(OC)c(C2NC(=S)NC(C)=C2C(=O)Nc2ccc(C)c(Cl)c2)c1", "note": "(configuration not stated)", "inhibition": "15%"},
      {"smiles": "O=C(COc1ccc(Cl)cc1)Nc1ccc2oc(-c3ccc(Cl)cc3)nc2c1", "inhibition": "54% (active)"},
      {"smiles": "Cc1ccc(Sc2ccc(/C=C3/SC(=S)N(C)C3=O)o2)cc1", "inhibition": "45%"},
      {"smiles": "Cc1ccc(-c2cc(C(F)(F)F)n3nc(C(N)=O)c(Cl)c3n2)cc1", "inhibition": "11%"},
      {"smiles": "COC(=O)C1=C(C)N(Cc2ccccc2)C(=O)/C1=C\\c1cccs1", "inhibition": "4%"},
      {"smiles": "COc1cc(/C=C2\\SC(=S)NC2=O)cc(Br)c1OC", "inhibition": "5%"},
      {"smiles": "O=C(Cc1ccc(Cl)cc1)Nc1ccc2oc(-c3ccc(F)cc3)nc2c1", "inhibition": "54% (active)"},
      {"smiles": "O=Cc1cc(Cl)c(OCc2ccc(F)cc2)c(Cl)c1", "inhibition": "41%"},
      {"smiles": "NC1=NC(=O)/C(=C/c2cccc(OS(=O)(=O)c3ccc4ccccc4c3)c2)S1", "inhibition": "50% (active)"},
      {"smiles": "COC(=O)C1=C(C(=O)OC)SC(=C2C(=S)C(C)(C)Nc3ccc(C(c4ccccc4)(c4ccccc4)c4ccccc4)cc32)S1", "inhibition": "53% (active)"},
      {"smiles": "COc1cc(-c2nc3ccccn3c2/N=C/c2cccc([N+](=O)[O-])c2)ccc1O", "inhibition": "17%"},
      {"smiles": "O=C(Nc1ccc(Nc2ccccc2)cc1)c1cccc2ccccc12", "inhibition": "50% (active)"},
      {"smiles": "O=C1C(Cl)=C(Nc2cccc(Cl)c2)C(=O)N1c1cc(Cl)ccc1Cl", "inhibition": "0%"},
      {"smiles": "Cc1cc(C)c(N/C=C(\\C#N)c2nc(-c3ccc(Cl)cc3Cl)cs2)c(C)c1", "inhibition": "27%"},
      {"smiles": "O=C(Nc1ncc(S(=O)(=O)c2ccc([N+](=O)[O-])cc2)s1)c1ccccc1Cl", "inhibition": "54% (active)"},
      {"smiles": "COc1cc(C(=O)NCc2ccc(C(=O)O)cc2)cc(OC)c1OC", "inhibition": "7%"},
      {"smiles": "O=C1C(Cl)=CC(=NS(=O)(=O)c2ccccc2)C=C1Br", "inhibition": "26%"}
    ]}
  ]
}
